Source: PubChem (several laboratories)
Neddyl block – inhibitors of cullin neddylation, primary screen, biochemical, TR-FRET, uHTS, NAE and Ubc12; calls only at 25 µM; 360,000 tested, 0.58% active; NEDD8-conjugating enzyme Ubc12 (Homo sapiens) + NEDD8-activating enzyme E1 regulatory …; in the data active = inhibition above about 36%
Target sequence (P61081 whole entry, looked up): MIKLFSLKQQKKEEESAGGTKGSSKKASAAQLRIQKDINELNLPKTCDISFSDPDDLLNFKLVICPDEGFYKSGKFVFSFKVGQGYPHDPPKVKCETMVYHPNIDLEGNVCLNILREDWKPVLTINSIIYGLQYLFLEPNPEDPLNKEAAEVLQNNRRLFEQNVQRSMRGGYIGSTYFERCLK
Target sequence (Q13564 whole entry, looked up): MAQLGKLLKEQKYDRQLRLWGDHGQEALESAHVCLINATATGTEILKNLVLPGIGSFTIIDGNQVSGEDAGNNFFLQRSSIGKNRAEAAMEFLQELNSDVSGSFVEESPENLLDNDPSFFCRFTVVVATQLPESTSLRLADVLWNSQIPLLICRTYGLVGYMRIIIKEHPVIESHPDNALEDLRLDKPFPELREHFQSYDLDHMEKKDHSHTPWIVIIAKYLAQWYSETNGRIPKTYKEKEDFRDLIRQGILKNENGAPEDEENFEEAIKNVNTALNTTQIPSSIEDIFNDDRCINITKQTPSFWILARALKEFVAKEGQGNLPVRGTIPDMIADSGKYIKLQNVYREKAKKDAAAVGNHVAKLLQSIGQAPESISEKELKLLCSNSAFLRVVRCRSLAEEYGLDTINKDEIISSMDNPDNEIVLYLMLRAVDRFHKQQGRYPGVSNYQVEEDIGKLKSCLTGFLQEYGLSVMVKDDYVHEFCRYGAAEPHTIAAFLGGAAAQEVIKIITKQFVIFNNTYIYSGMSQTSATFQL
FAS TE block – FAS thioesterase domain inhibitors, primary screen, biochemical, fluorescence intensity, uHTS. Fatty acid synthase (Homo sapiens), P49327. recombinant FAS-TE, OMFH fluorogenic substrate, fluorescence endpoint. inhibition, % at 15 µM. 360,000 tested, 0.67% active. AID 602261, 2012;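 active = compounds whose normalised, plate-corrected inhibition of enzyme fluorescence in the single-dose primary screen is 50% or more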;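 also: 0% = DMSO with enzyme and 100% = substrate without enzyme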
proKLK7 act – proKLK7 zymogen activators, primary screen, biochemical, fluorescence intensity; Kallikrein-7 (Homo sapiens), P49862; 370,000 tested, 0.9% active; activation, % at 7 µM; purified proKLK7, EDANS-DABCYL substrate fluorescence; 100% is mature enzyme control, 0% vehicle;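 active = activation above the mean of all tested compounds plus 3 SD, computed per campaign excluding outliers beyond control limits, cut at about 13% in these data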
PfGluPho inh – PfG6PD enzyme inhibitors, primary screen, biochemical, fluorescence intensity, uHTS; glucose-6-phosphate dehydrogenase-6-phosphogluconolactonase (Plasmodium falciparum 3D7); AID 504690, 2011; PfGluPho enzyme, NADPH resazurin-diaphorase fluorescence; 350,000 tested, 0.78% active; inhibition, % at 20 µM;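 active = inhibition reaching at least a set limit at 20 µM in the primary screen, cut at about 59% in these data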;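 also: 0% = DMSO wells with substrate and 100% = DMSO wells lacking glucose-6-phosphate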
KLK7 act conf – proKLK7 zymogen activators, confirmation, biochemical, fluorescence intensity, triplicate | shares compounds with proKLK7 act | purified proKLK7, EDANS-DABCYL substrate fluorescence; scaled: vehicle 0, mature enzyme 100 | activation, % at 7 µM | 3,200 tested, 68% active;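 active = activation, as change over the incubation, above the mean of all tested compounds plus 3 SD, cut at about 13% in these data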
EDANS interfere – EDANS-DABCYL substrate optical interference, artefact control for kallikrein-7 zymogen activator project, biochemical, fluorescence intensity, high throughput. shares compounds with proKLK7 act. no enzyme, 4 h; solvent 0%, active enzyme control 100%. activation, % at 7 µM. 3,200 tested, 80% active;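 active = activation above the all-compound mean plus 3 SD, ignoring values outside control-based bounds, cut at about 4.8% in these data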;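 also: value is the 4 h activation minus the activation read at time zero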
K7 EDANS ctr – EDANS fluorescence interference in dose response, no enzyme | shares compounds with proKLK7 act | EDANS-DABCYL peptide fluorescence interference | EC50, µM | 250 tested, 20% active | AID 720493;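 active = compounds that raise the fluorescence signal in this interference counterscreen, with EC50 at or below 10 µM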;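 also: intact quenched peptide substrate alone read at 355 nm excitation and 520 nm emission; signal is fluorescence gain from T0 to T4 after four hours at room temperature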
* marks the source's active call; other numbers are inactive results; i = inactive; / = no result given. Rows were chosen to be rich in hits. Some 2.7% of all compounds tested hit in one or more screens of this group.

SMILES	Neddyl block	FAS TE block	proKLK7 act	PfGluPho inh	KLK7 act conf	EDANS interfere	others
CCOC(=O)C(C(=O)NCc1ccc(F)cc1)c1ncc(C(F)(F)F)cc1Cl (stereo unspecified)	i	23	0	-5	/	/
N#Cc1c(C(F)(F)F)cc(C2CC2)[nH]c1=O	/	4	18*	6	16*	23*
Nc1nc2ccc([N+](=O)[O-])cc2[nH]1	i	-4	0	2	/	/
CCc1cc2c(=O)nc3n(c2s1)Cc1ccccc1/C3=C(/O)c1ccccc1Cl	/	14	13*	5	16*	23*
CCCCCCn1c(=O)n2n(c1=O)[C@@H]1CN(S(=O)(=O)c3ccc(C)cc3)C[C@]1(O)[C@@H](OC(=O)NCc1ccc(OC)c(OC)c1)C2	i	8	0	58	/	/
CCOC(=O)C1=C(CSc2nc(-c3ccncc3)ccc2C#N)OC(N)=C(C#N)C1c1cccnc1 (stereo unspecified)	i	11	51*	18	66*	72*
CCc1cc2c(=O)nc3n(c2s1)Cc1ccccc1/C3=C(/O)c1ccc(F)cc1	i	-3	23*	/	65*	68*
O=C(Nc1ccc(Cl)cc1)OC1CCC12CCC(c1ccccc1)CC2 (stereo unspecified)	/	/	0	/	/	/
CSCCCNc1nc(C)nc2c1nnn2Cc1ccccc1	/	/	0	/	/	/
C/C(=N\NC(=O)CNc1cccc2ccccc12)c1ccccc1	/	2	46*	12	2	2
Cc1c(Cc2ccccc2)c(=O)oc2cc(O)ccc12	/	8	88*	-14	71*	80*
COC(=O)C1=C(C)N(Cc2cccc(C(F)(F)F)c2)C(=NCC2CC2)NC1c1cccc(F)c1 (stereo unspecified)	/	/	0	/	/	/
CCOC(=O)c1cc(N2CCCCC2)nc2ccccc12	/	14	17*	-3	3	4.9*
COc1ccccc1C(=O)Oc1ccc(C(C)(C)C)cc1	i	23	0	18	/	/
Cc1c(/C=C/C(=O)c2cccs2)cnn1C	i	-8	3	13	/	/
Cc1ccc(C)c(NC(=O)c2ccc(CS(=O)(=O)Cc3ccccc3C)o2)c1	/	/	0	/	/	/
CSc1ccc(-c2cccc([N+](=O)[O-])c2)nn1	i	5	-1	5	/	/
O=c1oc2c(O)cccc2cc1-c1nc2ccccc2[nH]1	/	-146	46*	-12	75*	67*
Cc1cc(NC(=O)COC(=O)c2ccccc2NCCO)no1	/	-3	34*	3	27*	24*
Cc1ccc(CC(=O)NCCCn2ccnc2)cc1	i	-5	0	-4	/	/
CCOc1ccc(-n2c(SCC(=O)Nc3ccccc3-c3ccccc3)nnc2-c2cccs2)cc1	/	/	0	/	/	/
CCc1cccc2cc3c(N)c(C(=O)Nc4ccc(S(=O)(=O)N5CCCC5)cc4)sc3nc12	i	-51	119*	8	62*	57*
O=C(O)c1cccc(C(=O)O)c1S(=O)Cc1ccccc1 (stereo unspecified)	/	/	1	/	/	/
CC(=O)Nc1ccc(S(=O)(=O)NCCNS(=O)(=O)c2ccc(NC(C)=O)cc2)cc1	i	-2	0	-5	/	/
Cn1c(=O)c2cc(NC(=O)CC(C)(C)C)ccc2n1-c1ccccc1F	/	-9	15*	/	-6	-16
SMILES	Neddyl block	FAS TE block	proKLK7 act	PfGluPho inh	KLK7 act conf	EDANS interfere	others
COC(=O)c1ccc2nc(-c3ccccc3)c(Cc3cccc(Cl)c3)n2c1	/	/	-4	/	/	/
N#Cc1nc(-c2cccs2)oc1NCCCN1CCOCC1	/	-10	42*	0	78*	78*
CCN1C(=O)c2cccc3c(S(=O)(=O)NCCCN4CCOCC4)ccc1c23	/	-6	51*	-9	44*	43*
OC(c1ccccc1)(c1ccccc1)C1CCN(CCCNc2ccccc2F)CC1	/	/	0	/	/	/
COC(=O)c1nc2ccc(N3CCOCC3)cc2c(C)c1C(=O)OC	/	-5	22*	15	2	25*
O=C(CCC(=O)Nc1ccc(F)cc1)N/N=C/c1ccccc1O	i	-2	-44	0	/	/
Cc1cc(C)c2c(N)c(C(=O)Nc3ccccc3F)sc2n1	/	-1	23*	28	-14	-14
Cn1c(/C(C#N)=C/Nc2ccccn2)nc2ccccc21	/	2	55*	-12	183*	183*
O=C(Oc1ccc2ccc(=O)oc2c1)c1ccco1	/	5	180*	10	705*	729*
COc1ccc(CC(=O)N/N=C/c2sccc2C)cc1	i	-4	1	-4	/	/
COC(=O)c1c(NC(=O)c2cnccn2)sc2c1CCC2	i	-1	0	-8	/	/
FC(F)(F)c1ccccc1C1=CC(c2ccccc2)n2ncnc2N1 (stereo unspecified)	/	1	25*	-15	27*	26*
C=C(C)CSc1cc(C)c(C#N)c2nc3ccccc3n12	/	29	-5	16	/	/
Cc1cc(C)c(S(=O)(=O)Oc2ccccc2[N+](=O)[O-])c(C)c1	i	29	-1	16	/	/
Cc1ccc(-n2c(SCC(=O)Nc3ccc(Oc4ccccc4)cc3)nnc2-c2ccco2)cc1	/	/	0	/	/	/
COc1ccc(NC(=O)c2cc(-c3ccco3)on2)c(OC)c1	i	-4	13	6	/	/
CC(C)OCCCn1c(=N)c(C(N)=S)cc2c(=O)n3ccccc3nc21	/	-18	22*	46	4	4.3*
Cc1ccc(-c2nnc(SCC(=O)NN=Cc3c[nH]c4ccccc34)n2-c2ccccc2)cc1	/	/	1	/	/	/
CCN(CC)CCOC(=O)c1ccccc1Br	i	-1	0	-10	/	/
COc1ncccc1-c1cnc2cccnn12	/	-8	34*	/	58*	58*
CN(C)CCCNC(=O)C[C@H]1C[C@H](C(=O)N2CCCCC2)[C@@]2(CCc3ccccc3)c3[nH]c4cc(-c5ccco5)ccc4c3CCN2C1=O	/	6	46*	17	41*	52*
O=C(Nc1ccc2oc(=O)c(C(=O)O)cc2c1)Oc1ccccc1	/	-5	100*	9	187*	181*
